Bioassay records deposited in PubChem BioAssay by National Center for Advancing Translational Sciences (NCATS).
In the library only some 2.2% were active in any assay of this set; here they are far more common.
Mm-Cpn inhibitor: M. maripaludis TRiC chaperonin inhibition | purified Mm-Cpn ATPase, ADP Transcreener TR-FRET | Potency, µM (highest dose often 76.9 µM), inactives show at the highest dose activity, negative = inhibition, most hits filed as inhibitors | 330,000 compounds, 0.031% hits; further: potency means the concentration at half of the fitted maximal effect; on the % scale 0 is the no-effect control and ±100 the full control effect; nearly all actives have a fitted effect of over 80% in size
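Measured: ADP formation by purified Mm-CPN. Conditions: 25 nM protein, 10 uM ATP, Tris pH 7.4 with Mg2+, K+ and DTT, 37°C for 30 min. Detection: Transcreener HTRF after 30 min at room temperature.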
GLP1R ag: GLP-1 receptor (human) agonism; P43220; HEK293 GLP-1R CRE-luciferase, luminescence, 4-6 h; cells express a hypersensitive GLP-1R form; Potency, µM (series often up to 45.6 µM), without a hit: at the top dose activation, hits mostly activators; 380,000 compounds, 0.007% hits; AID 624172; further: potency means the concentration at half of the fitted maximal effect; % of control where 0% means no effect
Target sequence (P43220 whole entry, looked up): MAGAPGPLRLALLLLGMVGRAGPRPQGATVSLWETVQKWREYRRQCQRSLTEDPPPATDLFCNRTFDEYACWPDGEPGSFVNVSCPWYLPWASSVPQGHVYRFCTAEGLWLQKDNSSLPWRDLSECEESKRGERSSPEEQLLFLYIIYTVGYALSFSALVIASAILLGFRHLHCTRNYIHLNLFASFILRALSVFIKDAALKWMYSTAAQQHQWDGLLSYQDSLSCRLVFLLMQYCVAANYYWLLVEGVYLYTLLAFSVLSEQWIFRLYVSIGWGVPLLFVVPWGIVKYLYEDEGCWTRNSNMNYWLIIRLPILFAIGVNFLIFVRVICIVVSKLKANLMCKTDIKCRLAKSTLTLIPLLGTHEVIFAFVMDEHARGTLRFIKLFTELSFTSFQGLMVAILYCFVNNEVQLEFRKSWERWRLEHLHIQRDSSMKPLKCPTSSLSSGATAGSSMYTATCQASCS
uPA surface inh: blocks generation of uPA at the cell surface. Potency, µM (doses to about 38.3 µM), for the others: at the top dose activity change, negative = inhibition, most hits filed as inhibitors. 330,000 compounds, 0.31% hits. cell surface uPA generation assay, qHTS; active means well fitted inhibition curve with a large enough effect; inconclusive means small, poorly fitted or top-dose-only effect; inactive means no such curve, though single readings can be large or run the other way; tested in mouse RAW 264.7 cells; further: potency means the concentration at half of the fitted maximal effect; on the % scale 0 is the no-effect control and ±100 the full control effect; nearly all actives have a fitted effect of over 55% in size
GLP1R cytotox: cytotoxicity in counter-screen for GLP-1R inverse agonists; AID 624418; HEK293 cAMP-luciferase reporter cells, luminescence, 24 h; Potency, µM (highest dose often 38.3 µM), for inactives: at the top dose activity change, negative = inhibition, hits mostly inhibitors; 410,000 compounds, 0.13% hits;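 further: loss of luciferase light is scored as toxicity; potency means the concentration at half of the fitted maximal effect; on the % scale 0 is the no-effect control and ±100 the full control effect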
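MLSMR compounds, 24 hr on cells at 37 deg C/5% CO2; luminescence after luciferase reagent (12 min RT). Inhibition counted as the undesired cytotoxic outcome.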
GLP1R inv ag: GLP-1 receptor (human) inverse agonism. Potency, µM (titrated, usually from 38.3 µM), without a hit: at the highest dose activity change, negative = inhibition, usual class: inhibitors. 410,000 compounds, 1.6% hits. HEK293 GLP-1R CRE-luciferase, luminescence, 24 h; GLP-1R form is constitutively active. P43220; further: potency means the concentration at half of the fitted maximal effect; on the % scale 0 is the no-effect control and ±100 the full control effect; nearly all actives have a fitted effect of over 55% in size
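Luminescence readout: a drop in cAMP-driven luciferase signal flags inverse agonism at a constitutively active GLP-1R stably expressed in HEK293. Compound exposure lasted 24 hr at 37 deg C, 5% CO2.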
CCT modulator: cytosolic chaperonin activity modulation | activity change, % (no concentration beside the values), hits read low | purified chaperonin ATPase assay, HTRF ADP detection, 30 min | 360,000 compounds, 0.3% hits; in the data active means activity change below about -30%; further: on the % scale 0 is the no-effect control and ±100 the full control effect
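Nucleotide hydrolysis assay: TRiC at 20–40 nM final (set by batch activity) with 10 uM ATP, 30 min at 37 °C, in presence of 76 uM compound. Detection by competitive ADP HTRF, 30 min ambient.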
Starred values were filed as active, the others as inactive; ? = inconclusive; . = no result shown; [ ] = another dose, or the depositor's remark. Unless noted, the call rests on the fitted dose curve; in most records, active means well fitted curve in the direction sought with a large enough effect; inconclusive means small, poorly fitted or top-dose-only effect, or another doubt; inactive means no such curve, though single readings can be large; an effect the other way counts as inactive or inconclusive.

SMILES	Mm-Cpn inhibitor	GLP1R ag	uPA surface inh	GLP1R cytotox	GLP1R inv ag	CCT modulator
Clc1cc2cccnc2c2ncccc12	-8%	-2%	-1%	?	4.5µM*	0
c1ccc(C(c2ccccc2)N2CCN(Cc3nnnn3C3CCCC3)CC2)cc1	0%	-27%	-6%	-8%	7.9µM*	-1
CN1CCN(CCCNC(=O)c2ccc3c(c2)N(Cc2ccc(F)cc2)CCS3)CC1	-9%	14%	-24%	-27%	5.6µM*	-2
CC1(C)O[C@@H]2C[C@H]3[C@@H]4CCC5=CC(=O)C=C[C@]5(C)[C@H]4C(O)C[C@]3(C)[C@]2(C(=O)CO)O1 (stereo partly drawn)	.	-6%	.	.	.	.
CCOc1ccccc1NC(=O)n1ncc2cc(Cl)ccc21	.	.	.	2%	9%	.
CCCCC[C@@H](C)N1C[C@@H](COCc2ccccc2)Oc2cc(N3CCC[C@H]3CO)ccc2S1(=O)=O	.	2%	.	-9%	?	-3
COc1ccc(C)cc1NC(=O)Nc1ccccc1OCc1cc(=O)n2ccccc2n1	.	.	.	2%	-8%	.
CCN1C(=O)C2(c3ccccc31)c1c(oc3ccc(F)cc3c1=O)C(=O)N2CCCOC (stereo not drawn)	.	.	.	-2%	8%	.
CCOc1ccc(/C=C/c2nc(C#N)c(NCCc3ccccc3)o2)cc1	.	.	.	-5%	?	.
CCCCNC(=O)c1ccccc1NC(=O)CCSc1ccccc1	-3%	24%	9%	5%	10µM*	0
O=C(Nc1ccc(Cl)cc1)N1CCCN(c2ccc(C(F)(F)F)cc2[N+](=O)[O-])CC1	-4%	1%	10%	?	2.8µM*	1
CCCCN(CCCNC(=O)c1cc(Nc2cccc(SC)c2)nc2ccccc12)Cc1ccccc1	.	.	.	1%	?	.
O=C(Nc1ccc(N2CCC(c3ccccc3)C2)c(C(=O)O)c1)c1ccc(Cl)cc1 (stereo not drawn)	.	.	.	5%	14%	.
CC(C)(S)C(=O)NC(CS)C(=O)O (stereo not drawn)	.	0%	.	.	.	.
CC1=C(c2ccc(Cl)cc2)S(=O)(=O)N=C1N1CCN(c2cccc(C)c2)C(C)C1 (stereo not drawn)	.	.	.	-3%	-4%	.
C/C(=N\NC(=O)c1n[nH]c2c1CCC2)c1ccco1	0%	-6%	-12%	13%	1.8µM*	-2
C[C@]12c3[nH]c4ccccc4c3CCN1C(=O)C(CC(=O)NCc1ccco1)C[C@@H]2C(=O)N1CCCCC1 (stereo partly drawn)	4%	3%	6.3µM*	5%	-5%	-3
O=C(COc1ccccc1Cl)N(Cc1ccco1)Cc1ccco1	.	.	.	3%	?	.
CCC1Oc2ccc(C)cc2N(CC(=O)NCc2ccc(OC)cc2)C1=O (stereo not drawn)	.	0%	.	1%	-7%	.
COc1cc(NC(=O)CCc2c(C)nn(-c3ccc(N4CCCCC4)nn3)c2C)cc(OC)c1OC	.	.	.	-2%	6%	.
O=c1cc(-c2ccccc2)[nH]c2cc(Cl)ccc12	-5%	-2%	0.045µM*	-11%	-8%	-2
C=CCOC(=O)C1=C[C@@H](c2ccc(C(F)(F)F)cc2)[C@H](CCCO)[C@@H](OCC)O1	.	13%	7%	-67%	6.3µM*	1
CCCCCCC(=O)O[C@@H]1CC[C@H]2[C@@H]3CCc4cc(O)ccc4[C@H]3CC[C@]12C	.	1%	.	.	.	.
C=CC(=O)Oc1ccc(N2Cc3ccccc3C2=O)cc1	.	-9%	5µM*	-30%	-45%	1
CCC(C)(C)n1nnnc1CN1CCN(C(c2ccccc2)c2ccccc2)CC1	1%	-5%	2%	-12%	10µM*	2
SMILES	Mm-Cpn inhibitor	GLP1R ag	uPA surface inh	GLP1R cytotox	GLP1R inv ag	CCT modulator
FC(F)(F)c1nc2ccccc2nc1N/N=C\c1ccccc1	-2%	2%	9%	8.9µM*	?	3
O=C(COc1ccccc1[N+](=O)[O-])c1ccccc1	-1%	7%	-4%	0%	23%	0
CCC/C(=C1/c2ccccc2C(=O)N1c1ccccc1)c1ccc2c(c1)OCCO2	0%	8%	-13%	-10%	?	-2
CCCOc1ccc(Br)cc1CSC(=N)N	2%	0%	5.6µM*	-19%	?	-1
COc1cc(/C=C(\C#N)c2nc3ccccc3c(=O)[nH]2)cc(OC)c1OC	.	8%	.	2%	-26%	.
CN(C)c1ccc(C(=O)Nc2cccc(S(=O)(=O)NC3=NCCCCC3)c2)cc1	0%	-1%	?	4%	11%	1
CCC(=O)NC(c1cc(Cl)c2cccnc2c1O)C1CC1 (stereo not drawn)	-2%	14%	13µM*	.	.	.
CCCS(=O)(=O)NCCc1sc2nc(-c3ccc(Cl)cc3)nn2c1C	.	.	.	-10%	?	.
CCN(CC)S(=O)(=O)c1ccc2oc(C(=O)NCc3ccc(F)cc3)c(C)c2c1	-8%	11%	-2%	-2%	3.5µM*	0
CCCCN1C(=O)C(O)(CC(=O)c2ccc(C)cc2C)c2cc(Br)ccc21 (stereo not drawn)	.	.	.	-17%	10µM*	.
Cc1ccc2occ(CC(=O)Nc3ccc(S(=O)(=O)N4CCC(C)CC4)cc3)c2c1	.	.	.	-20%	?	.
O=C(CNC(=O)c1ccco1)N=Nc1c(O)n(CCc2ccccc2)c2ccccc12	-1%	4%	1.1µM*	-20%	?	-2
CN1CCN(c2cc(N3CCN(C(=O)c4ccco4)CC3)c3c4c(onc24)-c2ccccc2C3=O)CC1	-10%	10%	-7%	?	?	-1
Cn1nnnc1Sc1ncnc2scc(Br)c12	-3%	-9%	2.8µM*	.	.	.
O=[N+]([O-])c1ccc(Oc2ccc(N=C=S)cc2)cc1	.	-7%	.	.	.	.
O=C(NC1CC1)c1ccc2c(c1)N(Cc1ccccc1)CCS2	-16%	-1%	7%	-2%	8.9µM*	-1
O=C(NNC(=S)NCc1ccccc1)c1ccc(Br)o1	2%	-2%	2.8µM*	-10%	-16%	1
Cc1ccc(CN(Cc2ccco2)C(=O)c2ccc(Cl)cc2Cl)cc1	.	.	.	8%	13µM*	.
COc1cccc(C(=O)Nc2c(C)n[nH]c2C)c1	-1%	4%	1%	-13%	9%	-75*
CCCCOc1ccc(C(=O)NCCS(=O)(=O)N2CCN(c3ccc(F)cc3)CC2)cc1	.	.	.	-4%	0%	.
